Laboratory results taken from PubChem BioAssay AID2576 (National Center for Advancing Translational Sciences (NCATS), 2010).
Results filed as inconclusive are left out. Calls of active or inactive are those of the source. Calls come from the whole dose curve; as a rule, active = well fitted activation curve with a large enough effect; inconclusive = small, poorly fitted or top-dose-only effect, or effect the other way; inactive = flat fitted curve, though single readings scatter.

molecular target: Pyruvate kinase PKM (Homo sapiens) (UniProt P14618); assay: Secondary LDH Assay for Activators of Human Pyruvate Kinase M2 isoform: for Probe SAR; conditions: purified hPK-M2, LDH-coupled NADH fluorescence kinetic; series mostly up to 58.4 µM; activation: at the top concentration
Sequence (P14618 whole entry, looked up, canonical isoform): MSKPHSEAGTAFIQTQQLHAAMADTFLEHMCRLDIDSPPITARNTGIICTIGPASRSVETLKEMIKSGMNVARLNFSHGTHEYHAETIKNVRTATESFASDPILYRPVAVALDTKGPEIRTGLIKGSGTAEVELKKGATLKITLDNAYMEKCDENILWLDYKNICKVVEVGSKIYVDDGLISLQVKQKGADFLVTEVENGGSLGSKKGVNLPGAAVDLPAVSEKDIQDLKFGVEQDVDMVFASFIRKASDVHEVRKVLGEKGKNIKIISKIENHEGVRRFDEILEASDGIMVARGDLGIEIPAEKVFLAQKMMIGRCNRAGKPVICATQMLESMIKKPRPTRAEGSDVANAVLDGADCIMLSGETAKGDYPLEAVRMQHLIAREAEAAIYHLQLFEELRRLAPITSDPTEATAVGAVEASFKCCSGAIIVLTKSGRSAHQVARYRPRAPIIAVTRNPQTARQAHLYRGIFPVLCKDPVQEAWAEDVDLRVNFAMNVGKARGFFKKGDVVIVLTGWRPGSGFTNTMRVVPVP
Text: NIH Chemical Genomics Center [NCGC] Matthew G. Vander Heiden, M.D., Ph.D. [Harvard Medical School, 77 Avenue Louis Pasteur, Boston, MA 02115] NCGC Assay Overview: Human pyruvate kinase muscle 2 (hPK-M2)enzyme was supplied as a highly purified (>95% pure) preparation from Harvard Medical School and a secondary assay was used to evaluate compounds. This assay couples the formation of pyruvate from hPK-M2 using lactate dehydrogenase (LDH) and NADH. The depletion of NADH is followed in a fluorescent-based kinetic assay that follows the formation of pyruvate to lactate, as catalyzed LDH (described by Hannaert et al., 2002)1 Pyruvate kinase substrates, PEP and ADP, were present in the assay at 0.1 mM and 4 mM respectively. In this kinetic assay initial rates were determined by following the fluorescence of NADH depletion.
NCGC Assay Protocol Summary: Three uL of substrate mix (final concentration, 50 mM Tris-Cl pH 8.0, 200 mM KCl, 15 mM MgCl2, 0.1 mM PEP, 4.0 mM ADP, and 0.2 mM NADH) was dispensed into black-solid 1536 well plates. 23 nL of compounds were delivered by a pin tool and 1 uL of enzyme mix (final concentrations, 10 nM hPK-M2 and 1 uM of LDH) was added. Plates were immediately placed in ViewLux (Perkin Elmer) and NADH fluorescence was determined at 30 second exposure intervals for between 3 and 6 minutes. Data were normalized to the uninhibited and EC100 activation using known activators such as fructose-bis-phosphate.

| SMILES | Potency | activation |
| --- | --- | --- |
| CSc1cc2c(s1)c1cnn(Cc3cccc(N)c3)c(=O)c1n2C | 0.058 µM (active) |  |
| O=S1(=O)N=C(Oc2ccc(Cl)cc2)c2ccccc21 |  | -1.7% (inactive) |
| Cc1cc(C)n2c(Nc3ccccc3)c(-c3ccc(C)o3)nc2n1 |  | -2.4% (inactive) |
| Cc1ccc(NS(=O)(=O)c2ccc3c(c2)N(C)C(=O)CO3)cc1C | 1.46 µM (active) |  |
| Cc1ccc2nc(-c3ccc(C)o3)c(Nc3ccc4c(c3)OCO4)n2c1 | 29.1 µM (active) |  |
| Cc1ccc2nc(-c3cccs3)c(Nc3ccccc3)n2c1 |  | -15.2% (inactive) |
| Cc1ccccc1OC1=NS(=O)(=O)c2ccccc21 |  | 1.19% (inactive) |
| O=C1c2ccccc2C(=O)N1c1cnc2ccccc2c1 |  | 21.2% (inactive) |
| Cc1ccc(NS(=O)(=O)c2cc3c(cc2F)NC(=O)CC3)cc1C | 2.59 µM (active) |  |
| O=C1c2ccccc2C(=O)N1c1ccncc1 |  | 11.9% (inactive) |
| COc1ccc(NS(=O)(=O)c2ccc3c(c2)CCC(=O)N3)cc1 |  | 24.1% (inactive) |
| COc1cc(F)c(S(=O)(=O)N2CCCN(S(=O)(=O)c3cccc(N)c3)CC2)c(F)c1 | 1.83 µM (active) |  |
| Cc1ccn2c(NC3CCCCC3)c(-c3ccc(C)o3)nc2c1 |  | -14.6% (inactive) |
| O=C1c2ccccc2C(=O)N1c1ccc(O)cc1 |  | 4.24% (inactive) |
| Cc1cccc(NS(=O)(=O)c2ccc3c(c2)CCC(=O)N3)c1 | 1.83 µM (active) |  |
| O=S1(=O)N=C(Oc2ccccc2Cl)c2ccccc21 |  | 4.09% (inactive) |
| Cn1c2cc(S(C)=O)sc2c2cnn(Cc3cccc(O)c3)c(=O)c21 (stereo not given) | 1.03 µM (active) |  |
| Cc1ccc(-c2nc3ccc(Cl)cn3c2Nc2ccccc2)o1 |  | -2.32% (inactive) |
| COc1cccc(OC2=NS(=O)(=O)c3ccccc32)c1 |  | 4.89% (inactive) |
| O=C1c2ccccc2C(=O)N1c1ccc(Cl)cc1 |  | 16.4% (inactive) |

| SMILES | Potency | activation |
| --- | --- | --- |
| O=C1CCc2cc(S(=O)(=O)Nc3cccnc3)ccc2N1 |  | -4.47% (inactive) |
| Cc1ccc(N2C(=O)c3ccccc3C2=O)c(C)c1 |  | 1.44% (inactive) |
| O=C1c2ccccc2C(=O)N1c1ccc2ncccc2c1 |  | -4.15% (inactive) |
| Cc1cc2c(s1)c1cnn(Cc3cc(F)c(F)cc3F)c(=O)c1n2C | 0.398 µM (active) |  |
| Cc1ccc(NS(=O)(=O)c2ccc3c(c2)CCC(C)(C)O3)cc1C |  | 11.9% (inactive) |
| Cc1ccc(N(C)S(=O)(=O)c2ccc3c(c2)CCC(=O)N3)cc1C |  | 0.911% (inactive) |
| Cc1ccc(NS(=O)(=O)c2cccc(C(=O)O)c2)cc1C |  | 14.2% (inactive) |
| Cc1ccc(NS(=O)(=O)c2ccc3c(c2)CCC(=O)N3)cc1 | 5.17 µM (active) |  |
| Cc1ccccc1Nc1c(-c2ccc(Cl)s2)nc2ccccn12 |  | 0.026% (inactive) |
| Nc1cc(S(=O)(=O)N2CCN(S(=O)(=O)c3ccc4c(c3)OCCO4)CC2)ccn1 |  | 20.4% (inactive) |
| COc1ccccc1NS(=O)(=O)c1ccc2c(c1)CCC(=O)N2 |  | 20.2% (inactive) |
| O=C1c2ccccc2C(=O)N1c1ccccn1 |  | -0.663% (inactive) |
| Cc1ccc(NS(=O)(=O)c2cccc(Cl)c2)cc1C |  | 27.6% (inactive) |
| O=C1CCc2cc(S(=O)(=O)Nc3cccc(-c4ccccc4)c3)ccc2N1 |  | 15.2% (inactive) |
| COc1ccc(Nc2c(-c3ccc(C)o3)nc3ccccn23)cc1 |  | -5.07% (inactive) |
| Cc1ccc(NS(=O)(=O)c2cc3c(cc2Cl)NC(=O)CO3)cc1C | 0.819 µM (active) |  |
| Cc1ccc(NS(=O)(=O)c2cc3c(cc2/C=C/c2ccccc2)NC(=O)CO3)cc1C |  | -4.81% (inactive) |
| Cc1ccc(OC2=NS(=O)(=O)c3ccccc32)cc1 |  | -2.38% (inactive) |
| O=C1c2ccccc2C(=O)N1c1cccc(Cl)c1 |  | -2.64% (inactive) |
| O=C1c2ccccc2C(=O)N1c1ncccc1O |  | 2.37% (inactive) |
